A selection: hits, their analogues and other compounds. The true share with any hit is near 4.7%.
SKKanGAS inh: S. pyogenes SKKanGAS growth inhibitors in kanamycin, primary screen, streptokinase expression inhibitor project, SKKanGAS strain, BacTiter-Glo luminescence. inhibition, % at 7.5 µM. 300,000 compounds, 1.3% hits. 6 h;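 active = mean replicate score, as percent of positive control median, at least 50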;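 also: strain carries kanamycin resistance gene driven by streptokinase promoter and grows in 40 µg/ml kanamycin; loss of luminescence reflects streptokinase promoter inhibition or plain growth inhibition; 0% = median of DMSO wells and 100% = positive control at its reference dose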
TIM10 inh: growth inhibitors of isogenic TIM10 control yeast, primary screen, counter-screen for tim10-1 yeast inhibitor project, luminescence, uHTS. S. cerevisiae TIM10 strain growth, BacTiter-Glo luminescence, 24 h. 330,000 compounds, 1.4% hits. inhibition, % at 10 µM;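 active = inhibition of 40% or more at the single tested concentration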;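 also: wild-type TIM10 isogenic control strain grown at permissive 25 °C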
PfHsp90 set2: growth inhibition of PfHsp90-expressing yeast, primary screen, antimalarial PfHsp90 inhibitor project, S. cerevisiae, BacTiter-Glo luminescence, single point, set 2 | BacTiter-Glo ATP, 48 h; yeast lacking PDR1 and PDR3 efflux regulators | inhibition, % at 9.4 µM | 310,000 compounds, 0.32% hits;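 active = every replicate shows inhibition above about 80%, whatever the replicate mean, limit read from the data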;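 also: 0% = DMSO neutral controls and 100% = 20 µM radicicol positive controls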
tim10-1 inh: growth inhibitors of tim10-1 mutant yeast, primary screen, luminescence, uHTS; S. cerevisiae tim10-1 ts strain growth, BacTiter-Glo, 24 h; inhibition, % at 20 µM; 330,000 compounds, 2.2% hits; AID 463190, 2010;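 active = inhibition of at least 40%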;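 also: mutant grown at 25 °C; 0% = DMSO wells with yeast and 100% = wells holding no yeast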
EBI2 block: EBI2 receptor antagonists, beta-arrestin recruitment, primary screen, cell-based, luminescence, 7a,25-OHC stimulation, uHTS; 7a,25-OHC stimulated; inhibition, % at 5 µM; 360,000 compounds, 0.81% hits; in the data active = inhibition above about 38%;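 also: enzyme fragment complementation signal reports receptor beta-arrestin coupling in cells; 0% = agonist plus DMSO wells and 100% = wells without agonist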
Target sequence (P32249 whole entry, looked up, the tested form may be a part): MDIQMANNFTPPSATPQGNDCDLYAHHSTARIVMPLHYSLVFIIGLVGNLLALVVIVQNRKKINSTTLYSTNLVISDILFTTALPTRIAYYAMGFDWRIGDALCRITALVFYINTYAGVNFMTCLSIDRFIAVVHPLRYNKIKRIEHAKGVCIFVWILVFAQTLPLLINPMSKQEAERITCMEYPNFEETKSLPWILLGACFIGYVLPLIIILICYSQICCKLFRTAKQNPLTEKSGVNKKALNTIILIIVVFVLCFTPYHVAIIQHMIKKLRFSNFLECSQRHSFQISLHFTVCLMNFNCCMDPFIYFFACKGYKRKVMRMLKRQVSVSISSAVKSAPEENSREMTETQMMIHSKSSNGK
tim23-1 inh: growth inhibitors of tim23-1 mutant yeast, primary screen, luminescence, uHTS | S. cerevisiae tim23-1 growth, BacTiter-Glo luminescence, 24 h | inhibition, % at 20 µM | 330,000 compounds, 1.3% hits | AID 463212, 2010;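 active = growth inhibition of the mutant yeast at or above 50%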;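 also: temperature-sensitive mutant grown at 25 °C; plate controls were DMSO-treated mutant yeast for no effect and medium wells lacking yeast for full effect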
EBI2 conf: EBI2 antagonist hit retest, beta-arrestin, confirmation, cell-based, single concentration, luminescence, 7a,25-OHC stimulation; 7a,25-OHC antagonism; AID 651997, 2013; shares compounds with EBI2 block; inhibition, % at 5 µM; 2,400 compounds, 29% hits;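 active = inhibition of at least 50%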
EBI2 ag: EBI2 agonist activity of antagonist hits, confirmation, counter-screen for EBI2 antagonist project, cell-based, single concentration, agonist mode, luminescence | shares compounds with EBI2 block | activation, % at 5 µM | EBI2-expressing cells, 60 min; 0% vehicle, 100% 7α,25-dihydroxycholesterol control | 2,400 tested, under 10 active | AID 652000, 2013;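 active = activation of at least 50%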
bGal cs: E. coli beta-galactosidase enzyme inhibition, confirmation, counter-screen for EBI2 antagonist project, biochemical, luminescence, single concentration; inhibition, % at 5 µM; purified beta-galactosidase, luminescent Galacton Star, 15 min; shares compounds with EBI2 block; 2,400 compounds, 1% hits;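 active = replicate-average signal at least 3 plate SD below neutral wells, shown as high inhibition, flagging enzyme-inhibiting false positives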;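 also: 0% = DMSO wells with enzyme and 100% = wells lacking enzyme; higher means stronger loss of beta-gal luminescence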
Starred values were filed as active, the others as inactive; x = no result shown; ! = a repeat was not active.

SMILES | SKKanGAS inh | TIM10 inh | PfHsp90 set2 | tim10-1 inh | EBI2 block | tim23-1 inh | EBI2 conf | EBI2 ag | bGal cs
Cc1c(C(=O)N2CCN(C(=O)c3ccccc3)CC2)oc2ccc(F)cc12 | x | 4 | x | 13 | 51* | 28 | 9 | 0 | -10
O=C(CSc1nnc(-c2ccccc2F)o1)N1CCNC1=O | x | -7 | 2 | -2 | 8 | -2 | x | x | x
CC(=NCCc1c(C)[nH]c2ccc(OCc3ccccc3)cc12)C1=C(O)CC(c2ccccc2)CC1=O (stereo not drawn) | 9 | -3 | 6 | -16 | 46* | 16 | 25 | 0 | 5
O=C(Cc1ccccc1)Nc1ccccc1N1CCN(c2ccccc2)CC1 | 3 | 3 | -30 | 5 | 41* | 12 | 10 | 0 | 7
Cc1cc(C)c(OCC(=O)N2CC=C(c3ccccc3)CC2)c(C)c1 | 16 | 9 | 4 | 19 | 60* | 22 | 71* | 4 | -3
O=C(Cn1c2ccccc2c2nc3n(c(=O)c21)CCS3)Nc1ccccc1C(F)(F)F | 2 | 8 | 11 | 21 | 6 | 25 | x | x | x
CC(=O)c1cccc(NC(=O)C(=O)c2cn(CC(=O)N3CCCCC3)c3ccccc23)c1 | -3 | 11 | 5 | 14 | 0 | -2 | x | x | x
CC(=O)c1nnn(-c2c(F)cccc2F)c1C | 9 | 17 | 17 | 11 | -1 | 9 | x | x | x
O=C(COc1cccnc1[N+](=O)[O-])Nc1ccccc1Sc1ccccc1 | 9 | -25 | -20 | -32 | 48* | 4 | 32 | 0 | 7
COc1ccccc1N1CCN(C(=O)c2cc3cc(C)ccc3[nH]2)CC1 | 7 | 4 | -5 | 1 | 94* | 21 | 80* | 1 | 3
O=c1[nH]c(=S)[nH]c2c1C(c1ccc(Cl)cc1)OC(C1CCCCC1)C2 (stereo not drawn) | x | x | x | x | -6 | x | x | x | x
Cc1nc2c(ccc3nc(NC(=O)C(c4ccccc4)c4ccccc4)sc32)s1 | 31 | 35 | 4 | 36 | 16 | 37 | x | x | x
Cc1sc2nc(C3CC3)nc(N3CCN(C(=O)c4ccc(Cl)cc4)CC3)c2c1C | 23 | -7 | -27 | 7 | 76* | 18 | 44 | 1 | 8
COc1ccc(N(CC(=O)NCCSCc2ccc(C)cc2)S(=O)(=O)c2ccccc2)cc1 | 1 | 17 | 22 | 9 | 73* | 12 | 47 | 1 | 1
O=C(c1ccc(Br)cc1)N1CCC(C(=O)N2CCN(Cc3ccccc3)CC2)CC1 | -12 | 12 | 32 | 12 | 63* | -1 | 37 | 1 | 10
COCCCNC(=O)C(C#N)c1nc2ccccc2nc1N1CCN(Cc2ccccc2)CC1 (stereo not drawn) | 14 | x | 6 | x | 40 | x | x | x | x
Cc1ccc(NC(=O)c2ccc(CSc3ccccn3)cc2)cc1 | 0 | 20 | -6 | 10 | 46* | 13 | 31 | -1 | -14
CCc1ccc(OCC(=O)Nc2ccc(S(=O)(=O)Nc3ccccn3)cc2)cc1 | 1 | 11 | 4 | -22 | 61* | 5 | 29 | -1 | 11
O=C(/C=C/c1ccccc1)N1CCN(c2cccc(Cl)n2)CC1 | 4 | 4 | x | 9 | 91* | 17 | 82* | 0 | -20
COC(=O)[C@]12CCCCC=C1N(CCc1ccc(OC)c(OC)c1)C(=O)[C@H](CC(=O)NCCCCc1ccccc1)C2 | x | x | x | x | 21 | x | x | x | x
CC1CC(C)CN(S(=O)(=O)c2ccc(C(=O)N3CCN(c4ccccc4)CC3)cc2)C1 (stereo not drawn) | 1 | 11 | -9 | 12 | 57* | 24 | 28 | 0 | -10
O=C(Nc1cccc2cccnc12)c1ccccc1Cl | -9 | 13 | x | 9 | -1 | 13 | x | x | x
CN(C[C@H](CC1CCCCC1)N(C[C@H](Cc1ccccc1)N(CCc1ccccc1)N=O)N=O)N=O | 6 | 29 | 1 | 29 | 27 | 30 | x | x | x
O=C(CN1C(=O)COc2ccccc21)NCCCN1CCOCC1 | -1 | -10 | 3 | -16 | -4 | 2 | x | x | x
O=C(CSc1ccc(Cl)cc1)N1CCN(c2ncc(C(F)(F)F)cc2Cl)CC1 | 15 | 19 | -59 | 19 | 84* | 27 | 70* | 0 | -15
SMILES | SKKanGAS inh | TIM10 inh | PfHsp90 set2 | tim10-1 inh | EBI2 block | tim23-1 inh | EBI2 conf | EBI2 ag | bGal cs
CCCCNc1c(-c2ccc(SC3CCCCC3)c(OC)c2)nc2ccc(C)cn12 | x | 17 | -3 | 25 | 52* | 32 | 55*! | 3 | 3
O=C(Nc1ccccc1N1CCCCC1)C1CCN(C(=O)c2ccc(Cl)cc2)CC1 | 6 | -1 | 31 | 15 | 58* | 26 | 6 | 2 | -11
CN(CC(=O)Nc1ccccc1C(=O)NC1CC1)Cc1cccs1 | x | 5 | 5 | 9 | -5 | 14 | x | x | x
Oc1ccc2ccccc2c1CNc1ccc(Br)cc1 | 1 | 31 | x | 16 | x | 25 | x | x | x
COc1ccc(/C=C/C(=O)N2CCC(c3ccccc3)C2)cc1 (stereo not drawn) | -13 | 25 | 2 | 34 | 70* | 40 | 55* | 0 | -13
COc1cc(C(=O)N2CCCC(c3cc(C(=O)NCc4ccc(F)cc4)no3)C2)cc(OC)c1C (stereo not drawn) | x | x | x | x | 30 | x | x | x | x
CCN(CC(=O)NCc1ccc(Cl)cc1)C(=O)c1ccc2cc(OC)ccc2c1 | 8 | -1 | -75 | 21 | 68* | 11 | 52* | 0 | -5
CCOC(=O)[C@H](C)N1[C@H](C)[C@H](c2ccccc2)Oc2ccc(Cl)cc2S1(=O)=O | x | x | -30 | x | 46* | x | 22 | -1 | -14
CC(=C/c1ccco1)/C=N/NC(=O)CSc1nnc(SCc2ccc(C)cc2)s1 | 6 | -6 | 1 | 5 | 59* | 12 | 20 | -1 | -9

Screens: PubChem BioAssay, several laboratories
